According to PubChem BioAssay (Tox21):
Records with an inconclusive call do not appear. Where a call stands in place of a potency, no number is given. Calls of active or inactive are those of the source. Unless noted, the call rests on the fitted dose curve; in most records, active means well fitted curve in the direction sought with a large enough effect in the repeat runs; inconclusive means weak or mixed curves; inactive means no such curve, though single readings can be large; an effect the other way counts as inactive or inconclusive.

Assays:
[1] = qHTS assay to identify aromatase inhibitors - cell viability counter screen (AID 743084);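 further: cells stimulated with testosterone during compound exposure; nearly all actives have a fitted effect of over 55% in size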; further: potency means the concentration at half of the fitted maximal effect
[2] = molecular target: Aryl hydrocarbon receptor (Homo sapiens) (UniProt P35869); test: qHTS assay to identify small molecule that activate the aryl hydrocarbon receptor (AhR) signaling pathway (AID 743085); further: nearly all actives have a fitted effect of over 15% in size; further: potency means the concentration at half of the fitted maximal effect;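 on activation: HG2L7.5c1 human HepG2 liver cells with stably integrated DRE-driven firefly reporter; series mostly up to about 70 µM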
Summary of the method: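 HepG2 cells (HG2L7.5c1) stably carrying a firefly luciferase reporter driven by 20 dioxin responsive elements were exposed to compound for 24 h at 37C after a 5 h settling period; luminescence rise (ONE-Glo) indicated activation.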

[3] = molecular target: Peroxisome proliferator-activated receptor gamma (Homo sapiens) (UniProt P37231); test: qHTS assay to identify small molecule agonists of the peroxisome proliferator-activated receptor gamma (PPARg) signaling pathway (AID 743094; active means well fitted activation curve with a large enough effect in the signal ratio in the repeat runs, not every such curve was filed as active; the % refers to the signal ratio)
Summary of the method: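 Fluorescence-based beta-lactamase readout in HEK293H PPARg UAS-bla cells after 17 h compound exposure (37C) and 1 h B/G FRET substrate incubation at room temperature.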

[4] = qHTS assay to identify small molecule antagonists of the peroxisome proliferator-activated receptor gamma (PPARg) signaling pathway - cell viability counter screen (AID 743194); further: nearly all actives have a fitted effect of over 55% in size
Summary of the method: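 PPARg-UAS-bla HEK293H cells were plated, rested 5 h at 37 C, then treated with compounds plus rosiglitazone (50 nM final) for 17 h at 37 C; viability was then read by CellTiter-Glo luminescence after 30 min at room temperature.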

[5] = qHTS assay for small molecule agonists of the antioxidant response element (ARE) signaling pathway (AID 743202; active means well fitted activation curve with a large enough effect in the signal ratio in the repeat runs, not every such curve was filed as active; the % refers to the signal ratio; further: potency means the concentration at half of the fitted maximal effect)
Summary of the method: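 Steps: seed ARE-bla HepG2 cells (2,000/well); incubate 5 h at 37 C; add compounds by pin tool; incubate 16 h at 37 C; add FRET substrate; read fluorescence after 2 h at RT.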

[6] = qHTS assay for small molecule agonists of the antioxidant response element (ARE) signaling pathway - cell viability counter screen (AID 743203; calls by dose curve; further: nearly all actives have a fitted effect of over 55% in size)
Summary of the method: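 Parallel cytotoxicity read-out for the ARE-bla screen: HepG2 reporter cells, 16 hrs with compounds, then CellTiter-Glo luminescence.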

[7] = qHTS assay for small molecule activators of the heat shock response signaling pathway - cell viability counter screen (AID 743209); further: nearly all actives have a fitted effect of over 50% in size
Summary of the method: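 To flag cytotoxic compounds, HSE-bla HeLa cells plated at 1500 cells/well were dosed for 5 h at 37 C, followed by the reporter FRET read and then CellTiter-Glo, with luminescence recorded 30 min after reagent addition.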

[8] = qHTS assay for small molecule activators of the heat shock response signaling pathway (AID 743210; active means well fitted activation curve with a large enough effect in the signal ratio in the repeat runs, with a control signal flat, not every such curve was filed as active; the % refers to the signal ratio;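 further: HeLa cells with beta-lactamase reporter driven by heat shock elements; series mostly up to about 63 µM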)
Summary of the method: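 Activation of heat shock element-controlled beta-lactamase expression is measured in HeLa cells by LiveBLAzer FRET fluorescence, with compound exposure lasting 5 h at 37 C and substrate loading 2.5 h at room temperature.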

[9] = qHTS assay to identify small molecule agonists of the peroxisome proliferator-activated receptor delta (PPARd) signaling pathway - cell viability counter screen (AID 743211); further: nearly all actives have a fitted effect of over 55% in size
Summary of the method: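 PPARd-bla HEK293H cells (UAS-beta-lactamase reporter) were treated with compounds for 17 h at 37 C. Viability was then read in the same wells by CellTiter-Glo luminescence after 30 min at room temperature.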

[10] = molecular target: Peroxisome proliferator-activated receptor delta (Homo sapiens) (UniProt Q03181); test: qHTS assay to identify small molecule agonists of the peroxisome proliferator-activated receptor delta (PPARd) signaling pathway (AID 743212; calls by dose curve)
Summary of the method: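 Cells expressing a UAS-driven beta-lactamase reporter (PPARd-bla HEK293H) were given test compounds after a 5 h settle and kept at 37 C. Reporter activity was then measured as FRET fluorescence using LiveBLAzer B/G substrate.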

[11] = qHTS assay to identify small molecule antagonists of the peroxisome proliferator-activated receptor delta (PPARd) signaling pathway - cell viability counter screen (AID 743213); further: nearly all actives have a fitted effect of over 50% in size
Summary of the method: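 PPARd-bla HEK293H cells (3000/well) got compound plus 300 nM L165041 agonist for 17 h at 37 C. Viability in the same wells came from CellTiter-Glo luminescence after 30 min at room temperature.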

[12] = qHTS assay to identify small molecule agonists of the farnesoid-X-receptor (FXR) signaling pathway - cell viability counter screen (AID 743218); further: nearly all actives have a fitted effect of over 45% in size; further: potency means the concentration at half of the fitted maximal effect
Summary of the method: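 Same-well cytotoxicity check on FXR-UAS-bla HEK 293T cells: 5 h attachment, 16 h compound at 37 C, CellTiter-Glo luminescence read at room temperature after 30 min.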

[13] = molecular target: Vitamin D3 receptor (Homo sapiens) (UniProt P11473); test: qHTS assay to identify small molecule agonists of the vitamin D receptor (VDR) signaling pathway (AID 743222; calls by dose curve)
Summary of the method: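 Using LiveBLAzer B/G FRET detection, agonism was scored in VDR-bla cells exposed overnight (16 h, 37C) to DMSO-dissolved compounds; substrate incubation was 2 h at room temperature.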

[14] = molecular target: Vitamin D3 receptor (Homo sapiens) (UniProt P11473); test: qHTS assay to identify small molecule antagonists of the vitamin D receptor (VDR) signaling pathway (AID 743223; active means well fitted inhibition curve with a large enough effect in the signal ratio in the repeat runs, not every such curve was filed as active; the % refers to the signal ratio)
Summary of the method: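 VDR-bla cells were plated, incubated 4 h at 37C, then given compound and 1alpha,25-dihydroxyvitamin D3 (3 nM final). After 16 h at 37C, LiveBLAzer B/G FRET substrate was added for 2 h at room temperature and fluorescence read.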

[15] = qHTS assay to identify small molecule that activate the aryl hydrocarbon receptor (AhR) signaling pathway - cell viability counter screen (AID 743086);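 further: HepG2 liver cells carrying the AhR DRE luciferase reporter; series mostly up to about 70 µM; nearly all actives have a fitted effect of over 45% in size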
Summary of the method: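 HepG2-AhR-luc (HG2L7.5c1) cells, 4000/well, were preincubated 5 h at 37C, exposed to compound in qHTS format for 24 hr at 37C, then given CellTiter-Fluor for 30 min; viability was read as fluorescence in the reporter wells.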

[16] = molecular target: Peroxisome proliferator-activated receptor delta (Homo sapiens) (UniProt Q03181); test: qHTS assay to identify small molecule antagonists of the peroxisome proliferator-activated receptor delta (PPARd) signaling pathway (AID 743215; active means well fitted inhibition curve with a large enough effect in the signal ratio in the repeat runs, not every such curve was filed as active; the % refers to the signal ratio;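 further: cells stimulated with agonist L165041 at 300 nM final during compound exposure; series mostly up to about 62 µM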)
Summary of the method: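 Screen format: qHTS, antagonist mode. HEK293H PPARd-bla cells received compound and 300 nM L165041 (final), 17 h, 37 C. Beta-lactamase detected via FRET substrate fluorescence, 2 h, room temperature.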

[17] = molecular target: Bile acid receptor (Homo sapiens) (UniProt Q96RI1); test: qHTS assay to identify small molecule antagonists of the farnesoid-X-receptor (FXR) signaling pathway (AID 743217; active means well fitted inhibition curve with a large enough effect in the signal ratio in the repeat runs, not every such curve was filed as active; the % refers to the signal ratio)
Summary of the method: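 Quantitative HTS, beta-lactamase reporter format: FXR-UAS-bla HEK 293T cells co-treated 16 h at 37 °C with compounds and 50 uM final chenodeoxycholic acid, then read by B/G FRET fluorescence.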

[18] = molecular target: Bile acid receptor (Homo sapiens) (UniProt Q96RI1); test: qHTS assay to identify small molecule agonists of the farnesoid-X-receptor (FXR) signaling pathway (AID 743220; active means well fitted activation curve with a large enough effect in the signal ratio in the repeat runs, not every such curve was filed as active; the % refers to the signal ratio)
Summary of the method: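 FXR-UAS-bla HEK 293T cells carrying a UAS-driven beta-lactamase reporter were plated for 5 h at 37C/5% CO2, then exposed to DMSO-dissolved Tox21 10K compounds for 16 h at 37C. A LiveBLAzer B/G FRET substrate was loaded for 2 h at room temperature before fluorescence reading.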

[19] = qHTS assay to identify small molecule antagonists of the farnesoid-X-receptor (FXR) signaling pathway - cell viability counter screen (AID 743221; active means well fitted cell-killing curve with a large enough effect in the repeat runs, not every such curve was filed as active; further: nearly all actives have a fitted effect of over 50% in size)
Summary of the method: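 FXR-UAS-bla HEK 293T cells were treated with test compounds plus chenodeoxycholic acid (50 uM final) for 16 h at 37 C. Cell viability in the same wells was then read as CellTiter-Glo luminescence after 30 min at room temperature.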

[20] = molecular target: Peroxisome proliferator-activated receptor gamma (Homo sapiens) (UniProt P37231); test: qHTS assay to identify small molecule antagonists of the peroxisome proliferator-activated receptor gamma (PPARg) signaling pathway (AID 743191; calls by dose curve; further: series mostly up to about 63 µM; nearly all actives have a fitted effect of over 30% in size)
Summary of the method: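 GeneBLAzer PPARg UAS-bla HEK293H cells carrying a UAS-driven beta-lactamase reporter were plated at 3000 cells/well, preincubated 5 h at 37C, then given compound for 17 h at 37C; LiveBLAzer B/G FRET substrate was read after 1 h at room temperature.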

Sequence of Aryl hydrocarbon receptor (Homo sapiens) (P35869 whole entry, looked up): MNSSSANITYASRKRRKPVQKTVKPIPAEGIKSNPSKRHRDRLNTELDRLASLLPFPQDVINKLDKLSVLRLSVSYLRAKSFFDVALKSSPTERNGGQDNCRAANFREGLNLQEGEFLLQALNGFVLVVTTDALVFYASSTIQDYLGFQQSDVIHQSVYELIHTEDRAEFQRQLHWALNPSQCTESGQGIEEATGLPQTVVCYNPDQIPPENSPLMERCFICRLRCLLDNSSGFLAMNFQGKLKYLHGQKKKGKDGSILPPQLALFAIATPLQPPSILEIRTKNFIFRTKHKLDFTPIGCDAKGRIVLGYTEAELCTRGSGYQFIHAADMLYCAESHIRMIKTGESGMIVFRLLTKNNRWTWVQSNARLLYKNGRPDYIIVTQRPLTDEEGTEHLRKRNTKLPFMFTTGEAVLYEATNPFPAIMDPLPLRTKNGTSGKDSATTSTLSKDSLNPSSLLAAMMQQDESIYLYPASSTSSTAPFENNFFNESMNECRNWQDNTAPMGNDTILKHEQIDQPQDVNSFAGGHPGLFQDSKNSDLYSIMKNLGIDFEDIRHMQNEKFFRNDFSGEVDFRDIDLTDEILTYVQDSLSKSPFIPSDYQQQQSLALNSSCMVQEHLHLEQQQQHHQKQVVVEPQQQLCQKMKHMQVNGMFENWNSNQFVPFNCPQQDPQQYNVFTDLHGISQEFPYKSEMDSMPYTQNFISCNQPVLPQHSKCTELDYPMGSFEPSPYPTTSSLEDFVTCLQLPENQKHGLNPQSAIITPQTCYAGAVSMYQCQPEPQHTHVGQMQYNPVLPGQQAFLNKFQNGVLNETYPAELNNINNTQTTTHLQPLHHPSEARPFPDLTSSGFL
Sequence of Peroxisome proliferator-activated receptor gamma (Homo sapiens) (P37231 whole entry, looked up): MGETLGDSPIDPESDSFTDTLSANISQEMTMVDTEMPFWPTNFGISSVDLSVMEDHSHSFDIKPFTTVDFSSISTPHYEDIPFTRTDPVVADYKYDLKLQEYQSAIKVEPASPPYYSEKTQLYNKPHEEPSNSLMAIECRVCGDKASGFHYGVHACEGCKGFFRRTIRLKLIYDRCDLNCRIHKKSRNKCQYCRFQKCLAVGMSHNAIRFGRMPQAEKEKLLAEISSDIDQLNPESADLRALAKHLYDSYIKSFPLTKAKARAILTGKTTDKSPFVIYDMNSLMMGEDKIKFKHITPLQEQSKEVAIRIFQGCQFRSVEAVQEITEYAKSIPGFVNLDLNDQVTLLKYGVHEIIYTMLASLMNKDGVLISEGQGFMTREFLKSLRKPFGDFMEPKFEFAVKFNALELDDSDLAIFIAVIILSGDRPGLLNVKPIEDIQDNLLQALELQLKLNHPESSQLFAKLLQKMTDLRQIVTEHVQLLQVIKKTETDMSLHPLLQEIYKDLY
Sequence of Bile acid receptor (Homo sapiens) (Q96RI1 whole entry, looked up): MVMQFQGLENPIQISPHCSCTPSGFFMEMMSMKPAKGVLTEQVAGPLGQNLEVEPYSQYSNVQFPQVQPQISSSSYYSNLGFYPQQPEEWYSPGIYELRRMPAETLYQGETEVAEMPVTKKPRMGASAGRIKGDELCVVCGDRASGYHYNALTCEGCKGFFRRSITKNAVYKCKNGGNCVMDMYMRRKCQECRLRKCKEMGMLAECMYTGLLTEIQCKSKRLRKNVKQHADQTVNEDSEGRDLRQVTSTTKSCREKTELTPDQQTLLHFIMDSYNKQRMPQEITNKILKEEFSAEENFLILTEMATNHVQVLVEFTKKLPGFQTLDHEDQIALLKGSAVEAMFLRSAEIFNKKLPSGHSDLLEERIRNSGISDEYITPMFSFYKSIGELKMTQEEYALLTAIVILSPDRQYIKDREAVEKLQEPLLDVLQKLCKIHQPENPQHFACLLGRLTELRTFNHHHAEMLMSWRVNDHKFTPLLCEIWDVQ
Sequence of Peroxisome proliferator-activated receptor delta (Homo sapiens) (Q03181 whole entry, looked up): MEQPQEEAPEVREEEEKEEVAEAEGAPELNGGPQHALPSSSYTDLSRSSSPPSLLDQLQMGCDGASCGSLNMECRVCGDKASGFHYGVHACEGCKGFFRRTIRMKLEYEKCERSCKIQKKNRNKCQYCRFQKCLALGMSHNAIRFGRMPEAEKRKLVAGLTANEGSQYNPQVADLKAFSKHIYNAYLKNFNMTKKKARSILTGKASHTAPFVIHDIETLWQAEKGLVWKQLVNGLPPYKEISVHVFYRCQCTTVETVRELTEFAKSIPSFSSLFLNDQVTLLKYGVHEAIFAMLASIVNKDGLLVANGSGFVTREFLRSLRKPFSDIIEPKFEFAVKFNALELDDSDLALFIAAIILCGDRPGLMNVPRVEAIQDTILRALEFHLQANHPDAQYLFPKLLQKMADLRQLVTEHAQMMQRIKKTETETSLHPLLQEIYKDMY
Sequence of Vitamin D3 receptor (Homo sapiens) (P11473 whole entry, looked up): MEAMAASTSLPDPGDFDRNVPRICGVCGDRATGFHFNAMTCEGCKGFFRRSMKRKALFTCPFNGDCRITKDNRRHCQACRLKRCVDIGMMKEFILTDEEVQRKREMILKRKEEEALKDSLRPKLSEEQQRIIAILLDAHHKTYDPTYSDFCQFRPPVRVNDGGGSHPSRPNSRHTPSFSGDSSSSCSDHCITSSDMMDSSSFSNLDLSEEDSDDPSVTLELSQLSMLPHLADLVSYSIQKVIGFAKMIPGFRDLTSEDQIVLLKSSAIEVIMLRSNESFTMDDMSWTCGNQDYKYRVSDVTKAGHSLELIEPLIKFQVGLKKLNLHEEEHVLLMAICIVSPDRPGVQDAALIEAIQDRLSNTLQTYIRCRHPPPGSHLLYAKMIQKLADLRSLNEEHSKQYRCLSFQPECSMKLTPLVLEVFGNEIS

SMILES	Potency [1]	Potency [2]	Potency [3]	Potency [4]	Potency [5]	Potency [6]	outcome [7]	outcome [8]	Potency [9]	Potency [10]	Potency [11]	Potency [12]	outcome [13]	outcome [14]	Potency [15]	outcome [16]	outcome [17]	outcome [18]	Potency [19]	Potency [20]
C[C@H]1C[C@H]2[C@@H]3CCC4=CC(=O)C=C[C@]4(C)[C@@]3(F)[C@@H](O)C[C@]2(C)[C@@]1(O)C(=O)COP(=O)(O)O	inactive	inactive	inactive	inactive	inactive	inactive	inactive	inactive	inactive	inactive	inactive	inactive	inactive	inactive	–	–	–	–	–	–
CCCCCCCCNC	inactive	–	inactive	inactive	inactive	inactive	inactive	inactive	inactive	inactive	inactive	inactive	inactive	inactive	inactive	inactive	inactive	inactive	inactive	–
Cc1nc2sccn2c(=O)c1CCN1CCC(=C(c2ccc(F)cc2)c2ccc(F)cc2)CC1	inactive	inactive	–	inactive	–	inactive	–	inactive	inactive	inactive	–	26.6 µM (active)	–	–	–	–	–	–	inactive	–
Cc1nc(C)c(C)nc1C	inactive	–	inactive	–	–	inactive	inactive	inactive	–	inactive	inactive	inactive	inactive	inactive	inactive	inactive	–	–	inactive	inactive
COc1ccc(/C=C/c2cc(OC)cc(=O)o2)cc1	inactive	–	inactive	inactive	0.443 µM (active)	inactive	inactive	inactive	–	inactive	–	–	inactive	inactive	inactive	inactive	inactive	inactive	inactive	–
CC(C)(Cc1c[nH]c2ccccc12)NCC(O)COc1ccccc1C#N (stereo not given)	inactive	29.8 µM (active)	–	inactive	–	–	inactive	inactive	–	inactive	–	–	–	–	–	inactive	inactive	inactive	–	–
CCOc1ccc(NC(C)=O)cc1N	inactive	–	inactive	inactive	inactive	inactive	inactive	–	inactive	inactive	inactive	inactive	inactive	inactive	inactive	–	–	–	inactive	inactive
CC(C)(C(=O)O)c1ccc(C(O)CCCN2CCC(C(O)(c3ccccc3)c3ccccc3)CC2)cc1 (stereo not given)	inactive	–	inactive	–	–	inactive	inactive	inactive	inactive	inactive	inactive	inactive	inactive	–	inactive	–	–	–	inactive	inactive
c1ccc(-c2ccc(-c3ccccc3)cc2)cc1	inactive	–	inactive	inactive	inactive	inactive	–	–	–	inactive	inactive	inactive	–	inactive	inactive	inactive	inactive	inactive	inactive	–
C1CCN(CN2CCCCC2)CC1	inactive	–	inactive	inactive	–	inactive	inactive	inactive	inactive	inactive	inactive	inactive	inactive	inactive	inactive	–	–	–	inactive	inactive
Clc1ccccc1-c1nc(-c2ccncc2)no1	inactive	–	inactive	inactive	1.68 µM (active)	inactive	inactive	inactive	–	inactive	inactive	inactive	–	–	inactive	–	inactive	inactive	inactive	inactive
Cc1cc(N)n(-c2ccccc2)n1	inactive	–	inactive	inactive	inactive	inactive	inactive	inactive	inactive	inactive	inactive	inactive	inactive	inactive	inactive	inactive	–	–	–	inactive
CC(C(=O)O)c1ccc(/C=C2\CCCCC2=O)cc1 (stereo not given)	inactive	–	–	inactive	29.8 µM (active)	inactive	inactive	inactive	inactive	inactive	inactive	inactive	inactive	–	inactive	–	–	–	inactive	inactive
O=c1c2ccccc2oc2ccccc12	inactive	–	–	inactive	inactive	inactive	inactive	–	inactive	–	–	–	inactive	–	inactive	–	–	–	–	–
CO[C@@H]1[C@@H](O[C@@H]2O[C@H](C)[C@@H](O[C@H]3C[C@@](C)(O)[C@@H](O)[C@H](C)O3)[C@H](N(C)C)[C@H]2O)[C@@H](CC=O)C[C@@H](C)[C@@H](O[C@@H]2CC[C@H](N(C)C)[C@@H](C)O2)/C=C/C=C/C[C@@H](C)OC(=O)C[C@H]1OC(C)=O	inactive	inactive	inactive	inactive	inactive	inactive	–	inactive	inactive	–	–	–	inactive	–	–	–	–	–	inactive	inactive
O=c1[nH]nc(-c2ccc([N+](=O)[O-])o2)o1	30.6 µM (active)	inactive	inactive	inactive	–	inactive	inactive	inactive	–	inactive	inactive	inactive	inactive	inactive	–	inactive	–	–	inactive	–
Sc1nc(S)nc(S)n1	inactive	inactive	–	inactive	–	inactive	inactive	inactive	inactive	inactive	inactive	inactive	inactive	–	–	–	inactive	inactive	–	–
CC(O)CN (stereo not given)	inactive	–	inactive	inactive	inactive	inactive	–	–	inactive	–	inactive	inactive	inactive	inactive	inactive	–	–	–	inactive	–
CCn1nc(Cc2ccccc2)cc1C1CCN(C[C@H]2C[C@H](N(C)[C@@H](C(=O)O)C(C)C)C[C@@H]2c2cccc(F)c2)CC1	inactive	inactive	–	inactive	–	inactive	–	inactive	inactive	–	inactive	inactive	–	–	–	–	–	–	inactive	–
CNc1ccccc1	inactive	–	inactive	inactive	inactive	inactive	inactive	inactive	inactive	inactive	inactive	inactive	inactive	inactive	inactive	inactive	–	–	inactive	inactive
